Screening data as filed in PubChem BioAssay.
Shown are actives, neighbours in structure and some others; about 2.6% of the full set was active somewhere.
TROY NFkB inh: TROY signaling inhibition; AID 1347056; inhibition, % at 10 µM; 360,000 tested, 0.98% active; Q293 LMP1-TROYcd NF-kB luciferase reporter, 4 h;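 active = compounds whose plate-normalised and pattern-corrected inhibition of the luciferase reporter signal at the single screening dose is 50% or more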
LGR2 antag: inhibitors of bursicon-induced Drosophila LGR2 receptor cAMP signaling; inhibition, % at 9.99 µM; 380,000 tested, 0.35% active; AID 720647; HEK293 LGR2, CRE-luciferase, bursicon-stimulated, 4 h;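 active = drop in luminescence signal, shown as inhibition above about 50% in the replicate tests, limit read from the data, passing the limit was not always enough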;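 note: agonist challenge used bursicon conditioned medium at about half maximal strength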
LMP1 NFkB inh: inhibitors of Epstein-Barr LMP1-induced NF-kappaB reporter; inhibition, % at 12.5 µM; LMP1-induced NF-kappaB luciferase reporter cells, luminescence; 350,000 tested, 0.69% active; in the data active = inhibition above about 41%
HSP90 inh: blocks HSP90-mediated luciferase refolding in reticulocyte lysate; 290,000 tested, 0.91% active; AID 1789; inhibition, % at 5.6 µM; Rabbit reticulocyte lysate, luciferase refolding luminescence, 3 h;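 active = inhibition above the screen-wide mean plus 3 SD, computed separately per campaign, cut at about 16% in these data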;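 note: inhibitors lower the luminescence because luciferase stays unfolded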
aDG glyco act: alpha-DG glycosylation activation; Pro5-aDG cells, alpha-DG glycosylation AlphaScreen (IIH6); 0% Pro5, 100% B10-LARGE cell signal; activation, % at 10 µM; 360,000 tested, 0.22% active; AID 624168;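 active = activation of at least 8% versus controls, or a plate z-score of at least 8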;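 note: Pro5 are CHO cells carrying HIG-tagged alpha-DG that lacks glycosylation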
TWEAK-Fn14 inh: TWEAK-Fn14 signaling inhibition; TWEAK-stimulated Fn14 reporter cells, luciferase luminescence, 8 h; inhibition, % at 10 µM; 360,000 tested, 2% active; AID 1159606; in the data active = inhibition above about 50%
HSP90 inh confirm: confirmation of HSP90 inhibitors | shares compounds with HSP90 inh | rabbit reticulocyte lysate, luciferase refolding luminescence, 3 h | inhibition, % at 5.9 µM | 2,300 tested, 64% active | AID 1846; in the data active = inhibition above about 18%
FLuc counter: blocks native firefly luciferase in HSP90 counter-screen. 2,300 tested, 48% active. purified native firefly luciferase, luminescence. inhibition, % at 5.9 µM. shares compounds with HSP90 inh;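 active = inhibition above the mean inhibition of all tested sample wells plus 3 SD, cut at about 10% in these data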
Target sequence (P08659 whole entry, looked up): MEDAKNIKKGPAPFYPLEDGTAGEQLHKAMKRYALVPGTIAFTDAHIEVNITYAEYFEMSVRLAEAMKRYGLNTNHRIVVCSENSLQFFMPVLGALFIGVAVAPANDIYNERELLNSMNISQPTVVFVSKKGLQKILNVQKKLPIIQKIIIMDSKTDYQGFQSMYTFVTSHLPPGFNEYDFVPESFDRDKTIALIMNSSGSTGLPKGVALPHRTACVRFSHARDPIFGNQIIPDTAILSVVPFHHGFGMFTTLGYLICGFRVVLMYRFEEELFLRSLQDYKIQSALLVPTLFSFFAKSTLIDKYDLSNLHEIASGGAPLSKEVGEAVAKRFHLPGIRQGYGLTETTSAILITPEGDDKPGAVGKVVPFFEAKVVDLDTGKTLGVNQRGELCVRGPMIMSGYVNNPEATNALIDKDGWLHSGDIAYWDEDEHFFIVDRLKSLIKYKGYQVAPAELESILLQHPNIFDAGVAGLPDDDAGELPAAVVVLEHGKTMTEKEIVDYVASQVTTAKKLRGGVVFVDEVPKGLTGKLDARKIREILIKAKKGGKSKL
Hits are given with their value; 0 = inactive; ? = inconclusive; - = no result shown.

SMILES	TROY NFkB inh	LGR2 antag	LMP1 NFkB inh	HSP90 inh	aDG glyco act	TWEAK-Fn14 inh	HSP90 inh confirm	FLuc counter
COc1ccc(C(=O)c2[nH]c(N)c(C(=O)NCCc3c[nH]c4ccccc34)c2-c2ccccc2C(F)(F)F)cc1	-	0	-	-	-	-	-	-
C[C@H]1CN([C@@H](C)CO)S(=O)(=O)c2ccc(-c3cccnc3)cc2O[C@H]1CN(C)Cc1cccnc1	-	0	-	-	-	-	-	-
COC(=O)C[C@H]1CC[C@@H]2[C@@H](COc3ccc(NC(=O)Nc4cccc(C#N)c4)cc3C(=O)N2C)O1	-	0	-	-	-	-	-	-
N#C[C@@H]1[C@@H](c2ccc(C#Cc3ccccc3F)cc2)[C@H](CO)N1C(=O)C1CCCC1	-	0	-	-	-	-	-	-
COc1ccc(N2CCN(Cc3nc(-c4ccc(Cl)cc4Cl)no3)CC2)cc1	0	-	0	0	0	0	-	-
CCn1c(/C=N/n2cnnc2)nc2ccccc21	0	0	0	0	0	0	-	-
O=S(=O)(c1cccs1)N1CCN(CCOc2ccc(Cl)cc2)CC1	0	0	0	-	0	0	-	-
Cc1ccc(C(=O)CSc2cnc3ccccc3n2)cc1C	76	0	0	37	0	89	47	29
COc1ccc2c3c(n(C)c2c1)[C@H](CO)N(C(=O)c1ccccc1)CC31CN(Cc2ccccc2OC)C1	-	0	-	-	-	-	-	-
CC(=O)c1cccc(NC(=O)c2ccc3c(c2)CCN3S(=O)(=O)c2ccccc2)c1	0	0	0	20	0	74	0	0
COc1ccc(-c2nc3ccccn3c2Cl)cc1	0	0	0	24	0	52	47	30
Cc1ccc(C(C)NC(=O)Cc2cccs2)c(C)c1 (configuration not stated)	0	0	0	30	0	0	0	0
Cc1ccc(C(=O)Nc2ccc3c(c2)OCCO3)c(Cl)c1	0	82	47	59	0	90	75	68
Cc1cccc2sc(NNC(=O)c3ccc(S(=O)(=O)N4CC(C)CC(C)C4)cc3)nc12 (configuration not stated)	51	0	0	0	0	64	-	-
CC(=O)Oc1ccccc1/C=C/c1nc2ccccc2c(=O)o1	0	65	45	32	0	62	45	0
Cn1cc(CN2CCCC(CO)(Cc3cccc(Cl)c3)C2)cn1 (configuration not stated)	0	0	0	0	0	0	-	-
O=C1/C(=C/c2ccc([N+](=O)[O-])cc2)C=C(c2ccccc2)N1c1ccccc1	0	-	0	0	0	0	-	-
COC(=O)c1ccc2nc(NC(=O)C3CC3)sc2c1	0	0	0	39	0	0	57	0
O=C(CNS(=O)(=O)c1ccc(Br)s1)NCc1ccccc1	0	0	0	17	0	0	0	0
COc1ccc(C(=O)Nc2nc3ccccc3s2)cc1	0	0	0	37	0	98	73	67
O=c1cc(C(F)(F)F)oc2c1ccc1ccccc12	0	-	0	0	0	0	-	-
Cc1nc(SCC(=O)N2CCOCC2)c2c(C)c(C)sc2n1	0	0	0	0	0	0	-	-
C[C@@H]1CN([C@@H](C)CO)C(=O)c2cc(NC(=O)Nc3cccc4ccccc34)ccc2O[C@@H](C)CCCCO[C@@H]1CN(C)Cc1ccccc1	-	0	-	-	-	-	-	-
CC1CN(C(=O)COC(=O)c2ccc(C#N)cc2)CC(C)O1 (configuration not stated)	0	0	0	47.8	0	0	0	0
Fc1ccc(CNC(=S)NCc2ccccc2)cc1	0	0	0	0	0	0	-	-
SMILES	TROY NFkB inh	LGR2 antag	LMP1 NFkB inh	HSP90 inh	aDG glyco act	TWEAK-Fn14 inh	HSP90 inh confirm	FLuc counter
O=C(O)c1cccc(COc2ccc3c(c2)CCC3)c1	0	101	85	83	0	0	95	93
O=C(N/N=C/c1cc(O)ccc1[N+](=O)[O-])c1ccc2c(c1)OCCO2	0	0	0	0	0	0	-	-
Cc1[nH]c2ccccc2c1C(c1ccccn1)N1CCC(C)CC1 (configuration not stated)	0	-	0	46	0	0	0	0
Cc1cccc(-c2nc3cc(NC(=O)C4CCCO4)ccc3o2)c1 (configuration not stated)	0	58.8	0	0	0	68.3	-	-
COc1ccc2c(=O)c(Oc3ccc(C(=O)O)cc3)c(C(F)(F)F)oc2c1	0	0	0	72	0	0	0	0
N#CCCN(Cc1cccnc1)C(=S)NCc1ccco1	0	0	0	61	0	0	0	0
O=C1CCCc2cc3c(cc21)CCCC3	0	-	0	-	0	0	-	-
O=C1c2cc(F)ccc2-n2c1nc1ccccc1c2=O	0	0	0	73	0	0	68	0
Cc1ccc(CSc2nc3ccncc3[nH]2)cc1	0	?	47.3	62.7	0	0	79.5	68.7
O=C(CC(Nc1ccccc1Cl)C(=O)OCC(=O)c1cccs1)c1ccccc1 (configuration not stated)	71	-	0	32	0	70	43	38
CC(C)CC#Cc1ccc2c(c1)O[C@@H](CN(C)C(=O)C1CC1)[C@H](C)CN([C@@H](C)CO)S2(=O)=O	-	0	-	-	-	-	-	-
O=C(O)CCS(=O)(=O)c1nc(-c2cccs2)cc(C(F)(F)F)n1	0	0	0	0	0	0	-	-
COC(=O)c1cccc2c1-c1ccccc1/C2=N\NC(N)=O	0	0	0	0	0	0	-	-
C/C(=N\NC1=NCCN1)c1ccc(Cl)cc1	0	0	0	0	0	0	-	-
O=C(NC12CC3CC(CC(C3)C1)C2)c1ccc(-c2ccccc2Cl)o1	-	0	0	26	0	64	38	30
Cc1ccc(C(=O)Nc2ccc3c(c2)OCCO3)cc1	0	67	43	58	0	84	75	63
Cc1ccc(C(=O)N/C(=C\c2sccc2C)C(=O)NCc2ccncc2)cc1	0	0	0	0	0	0	-	-
Nn1cnnc1N/N=C\c1ccc(-c2ccccc2[N+](=O)[O-])o1	0	0	0	76.2	0	0	0	0
COC(=O)c1cc(C)nc2c1C(=O)C(=O)C=C2N1CCOCC1	0	59.7	0	44.7	0	103.2	91.1	0
CCCn1c(C)cc(C(=O)COC(=O)c2cc(=O)[nH]c3ccccc23)c1C	0	0	0	-	0	0	-	-
O=C(CC(Nc1ccc(Cl)cc1Cl)C(=O)O)c1ccccc1 (configuration not stated)	87	0	0	25	0	95	76	74
CN1C(=O)CSc2ccc(NC(=O)N3CCN(c4ccccn4)CC3)cc21	0	0	0	0	0	0	-	-
COc1cc(/C=C2/CCCC(C(=O)C(F)(F)F)=C2O)ccc1O	0	0	0	0	0	0	-	-
C[C@H](CO)N1C[C@H](C)[C@@H](CN(C)C(=O)Nc2ccc(F)cc2)OCCCC[C@H](C)Oc2ccc(NS(=O)(=O)c3ccc(F)cc3)cc2C1=O	-	0	-	-	-	-	-	-
COC(=O)c1ccccc1OCCCOc1ccc(C)cc1OC	-	-	-	94	-	-	100	0
